# Assay outcomes deposited in PubChem by Sanford-Burnham Center for Chemical Genomics.
# Peg3 promoter – reduces Peg3 promoter-driven luciferase expression in HeLa; HeLa PEG-Prom luciferase reporter, luminescence, overnight; inhibition, % at 20 µM; hit rate 1.7% among 360,000;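 active = inhibition of at least 50% at 20 µM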
# HIF-2a inh – HIF-2a inhibition; 786-0 RCC cells HIF-2a reporter, luciferase luminescence, overnight; inhibition, % at 18.8 µM; hit rate 0.72% among 360,000;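 active = inhibition of the luminescence signal of 40% or more relative to plate controls, in a single-dose primary screen at 18.75 µM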
# TWEAK-Fn14 inh – inhibitors of TWEAK-Fn14 interaction signaling; TWEAK-stimulated Fn14 reporter cells, luciferase luminescence, 8 h; inhibition, % at 10 µM; hit rate 2% among 360,000; AID 1159606; in the data active = inhibition above about 50%
# KKLEB cytotox – counter-screen for CF NF-kB inhibitors: cytotoxicity; KKLEB CF airway cells viability, ATPlite luminescence, overnight; hits give low values; cells stimulated with P. aeruginosa culture filtrate; activity change (cytotoxicity), % at 5 µM; hit rate 0.36% among 360,000;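 active = corrected activity change at or below -50% at 5 µM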
# TROY signal inh – inhibitors of TROY-dependent NF-kB signaling; hit rate 0.98% among 360,000; inhibition, % at 10 µM; Q293 LMP1-TROYcd NF-kB luciferase reporter, 4 h;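 active = compounds whose plate-normalised and pattern-corrected inhibition of the luciferase reporter signal at the single screening dose is 50% or more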
# CF NFkB block – blocks PAF-induced NF-kB reporter in cystic fibrosis cells; KKLEB NF-kB-GFP reporter, GFP fluorescence overnight; inhibition, % at 5 µM; hit rate 0.86% among 360,000;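 active = at least 50% inhibition at 5 µM, scaled per plate between neutral and stimulator controls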;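 also: PAF is a Pseudomonas aeruginosa culture filtrate used as stimulus; plate controls were PAF-stimulated DMSO wells for no effect and unstimulated DMSO wells for full effect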
# Mdm2-MdmX confirm – confirmation of inhibitors of human Mdm2/MdmX interaction, set 2 | SaOS-2 split-luciferase Mdm2/MdmX complementation, luminescence | inhibition, % at 8 µM | shares compounds with HIF-2a inh | hit rate 99% among 740 | AID 504601;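 active = mean inhibition of the luminescence signal across two replicates at or above 26 percent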
# Target sequence (O15151 whole entry, looked up): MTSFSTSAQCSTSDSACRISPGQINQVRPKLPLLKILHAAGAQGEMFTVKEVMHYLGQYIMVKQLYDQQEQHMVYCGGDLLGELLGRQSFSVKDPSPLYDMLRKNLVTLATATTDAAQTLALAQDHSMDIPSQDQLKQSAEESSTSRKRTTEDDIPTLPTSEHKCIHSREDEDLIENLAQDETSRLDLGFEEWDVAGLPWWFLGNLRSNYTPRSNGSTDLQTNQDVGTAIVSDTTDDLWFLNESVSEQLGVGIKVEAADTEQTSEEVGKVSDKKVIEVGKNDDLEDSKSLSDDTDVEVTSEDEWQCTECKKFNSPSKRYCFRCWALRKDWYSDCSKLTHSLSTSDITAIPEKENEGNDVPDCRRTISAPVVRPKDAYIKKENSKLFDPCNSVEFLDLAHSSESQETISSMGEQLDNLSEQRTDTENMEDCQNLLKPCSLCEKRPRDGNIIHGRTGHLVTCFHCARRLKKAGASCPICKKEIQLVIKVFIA
# Target sequence (Q00987 whole entry, looked up): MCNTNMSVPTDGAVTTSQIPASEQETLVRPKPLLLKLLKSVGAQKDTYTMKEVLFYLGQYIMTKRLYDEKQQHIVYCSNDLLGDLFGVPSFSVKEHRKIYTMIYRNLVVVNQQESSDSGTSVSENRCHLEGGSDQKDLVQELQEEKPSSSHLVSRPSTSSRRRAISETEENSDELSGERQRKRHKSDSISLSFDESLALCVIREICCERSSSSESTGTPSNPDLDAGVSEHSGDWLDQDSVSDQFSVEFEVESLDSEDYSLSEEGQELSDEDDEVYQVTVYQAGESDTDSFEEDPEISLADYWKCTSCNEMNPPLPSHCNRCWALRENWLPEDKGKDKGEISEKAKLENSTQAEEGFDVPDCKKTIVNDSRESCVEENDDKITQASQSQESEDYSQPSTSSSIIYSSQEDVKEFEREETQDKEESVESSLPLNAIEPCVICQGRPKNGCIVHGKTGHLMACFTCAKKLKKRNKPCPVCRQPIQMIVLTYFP
# HIF-2a inh conf – HIF-2a inhibition, single concentration confirmation; shares compounds with HIF-2a inh; 786-0 RCC cells, HIF-2a luciferase reporter luminescence, overnight; inhibition, % at 18.8 µM; hit rate 56% among 1,800;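 active = mean inhibition across four replicates of at least 40 percent at the single tested concentration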
# HIF-1a cs – inhibits HIF-1a reporter, a counter-screen for HIF-2a inhibitors. shares compounds with HIF-2a inh. MiaPaCa-2 HIF-1a luciferase reporter, desferoxamine, overnight. inhibition, % at 18.8 µM. hit rate 72% among 1,800;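 active = mean inhibition of the reporter signal across four replicates at the single tested dose of 50% or more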
# Active calls of the source: *; nt = not tested or not shown. Rows were chosen to be rich in hits. Some 4% of all compounds tested hit in one or more screens of this group.
SMILES,Peg3 promoter,HIF-2a inh,TWEAK-Fn14 inh,KKLEB cytotox,TROY signal inh,CF NFkB block,HIF-2a inh conf,HIF-1a cs,others
CC(=O)N1c2ccccc2N2C(c3c(C)c(C)cc(C)c3C)=NON12,20,22,-12,7,-2,-6,nt,nt,
O=C(/C=C/c1ccccc1)/C=C/c1ccccc1,110*,94*,90*,-17,27,-80,4,103*,
COc1ccc(Cn2cc(CN3CC(N(C)C)CS3(=O)=O)nn2)cc1 (stereo not drawn),nt,10,14,nt,-4,nt,nt,nt,
CCCCn1c(NC(=S)Nc2ccccc2)nc2ccccc21,33,42*,24,5,-15,-1,-10,50*,
O=C(/C=C/c1ccccc1)c1ccc2c(c1)OCO2,-183,-304,-11,-17,-21,11,nt,nt,
CCCCC[C@H]1CN(Cc2ccccc2)C(=O)[C@@H]1CC(=O)NCc1ccc(OC)cc1,8,-2,13,18,10,-22,nt,nt,
CC(=O)c1ccc(NC(=O)c2noc3c2CCC3)cc1,28,49*,94*,30,54*,-38,72*,61*,
CCc1ccc(S(=O)(=O)Nc2ccc(-c3ccc4nncn4n3)cc2)s1,27,42*,-6,-4,-11,30,0,-40,
CNC(=O)COC(=O)c1c2c(nc3ccccc13)CCC2,3,6,-6,-1,18,-1,nt,nt,
CC(C)c1ccc(/C=C(\c2nc3ccccc3[nH]2)S(=O)(=O)c2ccccc2)cc1,104*,90*,94*,-68*,6,93*,98*,104*,Mdm2-MdmX confirm=103*
Nc1ccccc1C#CC(=O)c1ccccc1,104*,89*,95*,-85*,50,89*,57*,105*,Mdm2-MdmX confirm=103*
COc1cc(SC)ccc1C(=O)Nc1cccc(S(=O)(=O)NC2=NCCC2)c1,-19,-27,2,-12,-4,22,nt,nt,
COc1cc(CNCc2cccs2)ccc1OCC(=O)NC(C)(C)C,3,12,0,-4,6,13,nt,nt,
Cc1ccc(C(=O)Nc2cccc(NC(=O)c3ccc(C)c([N+](=O)[O-])c3)n2)cc1[N+](=O)[O-],-65,11,33,-7,13,5,nt,nt,
CCC(=O)Nc1cccc(C(=O)/C=C/c2ccccc2)c1,102*,44*,65*,-10,8,3,-46,101*,
CC1CCCCN1C(=O)Cn1cc(C(=O)c2ccco2)c2ccccc21 (stereo not drawn),2,2,-5,1,4,-8,nt,nt,
O=C(CN1C(=O)c2ccccc2S1(=O)=O)c1ccccc1Cl,41,48*,102*,-7,85*,12,75*,68*,
Cc1cccc(C(O)C(O)c2cccc(C)n2)n1 (stereo not drawn),-2,-4,0,6,16,16,nt,nt,
COC(=O)c1sc(NC(=O)c2cc3c(s2)CCCC3)nc1C,-173,-134,12,0,-10,-23,nt,nt,
OC(c1cc(-c2ccc(C(F)(F)F)cc2)nc(C(F)(F)F)c1)C1CCCCN1 (stereo not drawn),109*,75*,-3,-70*,32,68*,5,106*,Mdm2-MdmX confirm=103*
O=[N+]([O-])c1ccc(C=CC=Cc2ccccc2)cc1,-255,-241,-29,11,-42,-47,nt,nt,
CN1CCC(NCCC(c2ccc(F)cc2)c2ccc(Cl)cc2)CC1 (stereo not drawn),94*,2,-51,-4,-54,8,nt,nt,Mdm2-MdmX confirm=103*
